Assay outcomes deposited in PubChem BioAssay by National Center for Advancing Translational Sciences (NCATS).
Sampled rows, rich in hits. Any-hit rate of the full collection: about 9.4%.
SMN2 splice up: qHTS Assay for Enhancers of SMN2 Splice Variant Expression | Potency, µM (doses to about 46.1 µM), for inactives: at the highest dose activity change, positive = activation, actives largely listed as activators | 210,000 tested, 2.8% active | HEK293 SMN2-luciferase splicing reporter, luminescence, 30-36 h | AID 1458, 2008; note: % of control where 0% means no effect; nearly all actives have a fitted effect of over 55% in size
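qHTS luciferase splicing reporter: luminescence rises when SMN2 exon 7 is included in transfected HEK293 cells. Compound exposure lasted 30-36 h at 37C, with 4.5 mM final sodium butyrate as control, followed by a ONE-Glo read.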
ELG1 genotox: qHTS screen for small molecules that induce genotoxicity in human embryonic kidney (HEK293T) cells expressing luciferase-tagged ELG1; Potency, µM (doses to about 46 µM), without a hit: at the top dose activity change, positive = activation, most hits filed as activators; 330,000 tested, 1.3% active; HEK293T ELG1-luciferase reporter, luminescence, 16 h; AID 504466, 2011; note: % of control where 0% means no effect; nearly all actives have a fitted effect of over 60% in size
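HEK293T cells expressing luciferase-tagged ELG1 were treated with compound or DMSO for 16 hr at 37°C. Luciferase activity was then read after 30 min with ONE-Glo at room temperature; rising signal flags genetic stress.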
ELG1 repair inh: qHTS screen for small molecules that inhibit ELG1-dependent DNA repair in human embryonic kidney (HEK293T) cells expressing luciferase-tagged ELG1; Potency, µM (doses to about 46.1 µM), inactives show at the top dose activity change, negative = inhibition, hits mostly inhibitors; 330,000 tested, 2.3% active; HEK293T ELG1-luciferase reporter, luminescence, 16 h; DNA damage induced by 5-fluorouridine; note: % is set by controls: 0 for no effect and ±100 for the full control effect; nearly all actives have a fitted effect of over 55% in size
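DMSO vehicle served as the neutral condition. Each well held 2,000 cells given 5-fluorouridine plus compound; after 16 hr at 37 °C/5% CO2, ONE-Glo was added and luciferase measured 30 min later.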
FLuc counter: qHTS profiling assay for firefly luciferase inhibitor/activator using purifed enzyme and Km concentrations of substrates (counterscreen for miR-21 project). Luciferin 4-monooxygenase (Photinus pyralis), P08659. purified FLuc, Km substrates, luminescence inhibition. Potency, µM (series often up to 57.5 µM), for the others: at the highest dose activity change, negative = inhibition, usual class: inhibitors. 360,000 tested, 6.9% active. AID 588342, 2011;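 note: plate controls were vehicle for no effect and reference inhibitor for full effect; nearly all actives have a fitted effect of over 55% in size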
Target sequence (P08659 whole entry, looked up): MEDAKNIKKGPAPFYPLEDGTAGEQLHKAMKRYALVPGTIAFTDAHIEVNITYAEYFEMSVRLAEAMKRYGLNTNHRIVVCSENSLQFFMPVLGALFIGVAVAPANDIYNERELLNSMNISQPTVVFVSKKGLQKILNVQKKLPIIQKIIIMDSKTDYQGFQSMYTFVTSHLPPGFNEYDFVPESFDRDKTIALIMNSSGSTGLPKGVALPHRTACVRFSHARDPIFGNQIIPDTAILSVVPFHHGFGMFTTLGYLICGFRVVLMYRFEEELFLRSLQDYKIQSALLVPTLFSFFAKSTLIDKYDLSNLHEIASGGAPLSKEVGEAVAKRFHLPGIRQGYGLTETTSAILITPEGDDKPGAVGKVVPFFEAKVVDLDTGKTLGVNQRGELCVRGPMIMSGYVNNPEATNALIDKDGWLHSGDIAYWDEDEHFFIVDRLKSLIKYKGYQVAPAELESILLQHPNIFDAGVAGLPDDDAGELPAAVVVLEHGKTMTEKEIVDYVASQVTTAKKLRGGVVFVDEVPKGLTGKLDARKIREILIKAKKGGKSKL
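Purified P. pyralis luciferase (10nM final) with 10uM D-luciferin and 10uM ATP (Km levels) in 50mM Tris acetate pH 7.5, 10mM Mg acetate, 0.01% Tween-20, 0.05% BSA; qHTS 6-point titration, ~60 µM downward; luminescence read.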
NPC1 promoter act: qHTS Assay for NPC1 Promoter Activators; Huh7 NPC1 promoter luciferase reporter, 24 h; Potency, µM (top dose mostly 9.22 µM), for inactives: top-dose activation, actives largely listed as activators; 320,000 tested, 2.4% active; note: % of control where 0% means no effect; nearly all actives have a fitted effect of over 60% in size
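Luminescence read-out of NPC1 promoter-driven luciferase in stably transfected Huh7 cells; compounds delivered in DMSO and left 24 h at 37C, 5% CO2, qHTS titration format.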
Rab9 prom act: qHTS Assay for Rab9 Promoter Activators; Huh7 Rab9 promoter-luciferase reporter, luminescence, 24 h; 320,000 tested, 2.8% active; AID 485297, 2010; Potency, µM (doses to about 9.22 µM), for the others: at the highest dose activation, negative = inhibition, hits mostly activators; note: % of control where 0% means no effect; nearly all actives have a fitted effect of over 60% in size
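Using Huh7 cells stably transfected with Rab9 promoter–luciferase, compounds were incubated 24 h at 37 °C, 5% CO2; luciferase luminescence was read 10 min after reagent addition.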
Starred values were filed as active, the others as inactive; ? = inconclusive; . = not tested or not shown; [ ] = remark or other dose. Calls come from the whole dose curve; as a rule, active = well fitted curve in the direction sought with a large enough effect; inconclusive = small, poorly fitted or top-dose-only effect, or another doubt; inactive = no such curve, though single readings can be large; an effect the other way counts as inactive or inconclusive. Potency is the fitted concentration of half-maximal effect.

SMILES | SMN2 splice up | ELG1 genotox | ELG1 repair inh | FLuc counter | NPC1 promoter act | Rab9 prom act
Cc1ccc(CN(C(=O)COc2cccc([N+](=O)[O-])c2)c2ccccn2)o1 | . | . | . | 1% | . | .
Cc1cccc(Cn2c(C)c(C)c3cc(C(=O)NCc4ccco4)ccc32)c1 | . | . | . | -17% | . | .
Cc1ccc(C(=O)Nc2cccc(NC(=O)CN3CCCCC3)c2)cc1 | . | 1% | 24% | 19µM* | 12% | 9%
Cc1cnc(NC(=O)c2ccc3c(c2)C(=O)N(Cc2cccnc2)C3=O)s1 | . | 4% | -2% | 1.7µM* | 3% | 2%
COC(=O)c1cn(NC(=O)c2ccncc2)c(=O)c2ccccc12 | -6% | -1% | 0% | 4% | 2% | -5%
O=C(N/C(=C\c1cn(-c2ccccc2)nc1-c1ccccc1)C(=O)N1CCOCC1)c1ccccc1 | 2% | 0% | 7% | 3% | -1% | -1%
C/C(=N\OC(=O)c1ccc(Cl)c(Cl)c1)c1sc(C)nc1C | -10% | 1% | 1% | 5.4µM* | -1% | -2%
CCOc1ccc(N2CC(c3nc4ccccc4n3Cc3cccc(Cl)c3)CC2=O)cc1 (configuration not stated) | 6% | . | . | -11% | . | .
CCOC(=O)N1CCc2c(sc(NCc3cccs3)c2C(=O)Nc2ccc(OC)cc2OC)C1 | . | . | . | 13µM* | . | .
Cc1ccc(NC(=O)COc2ccc3c(c2)OCO3)c(Cl)c1 | . | ? | ? | 1.5µM* | 2.8µM* | ?
CCOc1ccccc1C(=O)NN1C(=O)C2CCCCC2C1=O (configuration not stated) | -4% | 2% | -11% | 0% | -2% | 0%
Cc1nn2c(=O)cc(COC(=O)COc3ccccc3C)nc2s1 | . | . | . | 3% | . | .
FC(F)(F)c1cccc(-c2ccc(-c3csnn3)o2)c1 | -15% | 14% | ? | 17µM* | 10% | ?
O=C(N/N=C/c1c[nH]c2ccccc12)c1ccc(O)c(O)c1 | . | 0% | -4% | 2.4µM* | -2% | 9%
Cc1nnc(NC2=NCCC2)o1 | ? | 1% | 7% | 0% | -3% | -6%
O=C(COc1ccc(Cl)cc1Cl)NC(=O)N1CCOCC1 | 20% | 5% | ? | 21µM* | -5% | -5%
Cc1cc(C)cc(NC(=O)c2ccc(CSc3nnc(C)s3)cc2)c1 | 0% | 8% | ? | 7.6µM* | 3% | 10%
Cc1ccc2occ(CC(=O)N(Cc3ccc(Cl)cc3)C3CCS(=O)(=O)C3)c2c1 (configuration not stated) | -7% | . | . | -11% | . | .
COc1ccc(-c2nc(CSCC(=O)NCCc3ccccc3)c(C)o2)cc1 | -57% | . | . | ? | . | .
CCOC(=O)C(C)Sc1nc(-c2ccccc2)ccc1C#N (configuration not stated) | 18% | . | . | -16% | . | .
Cc1ccc(NC(=O)Cn2c(=O)n(CCC(=O)N3CCc4ccccc4C3)c(=O)c3ccccc32)c(C)c1 | 2% | . | . | -11% | . | .
CCOC(=O)c1c(C)[nH]c(C(=O)N/N=C\c2ccccc2O)c1C | -78% | ? | ? | 6.7µM* | -7% | -6%
COc1ccc(-c2nnc(-c3ccccc3)o2)cc1OC | . | ? | ? | 8.5µM* | 2.2µM* | 1.8µM*
OCCN1CCN(Cc2cc(Cl)c3cccnc3c2O)CC1 | -47% | 10% | -17% | 0% | -3% | 7%
COc1ccc(O)c(C(=O)c2cnn(-c3ccccc3)c2)c1 | . | ? | ? | ? | 19% | ?
SMILES | SMN2 splice up | ELG1 genotox | ELG1 repair inh | FLuc counter | NPC1 promoter act | Rab9 prom act
CCCCSCCCNC(=O)CN1C(=O)COc2ccc(S(=O)(=O)N3CCCC3)cc21 | -6% | . | . | 3% | . | .
CC(C)NC(=O)c1ccc(Cn2c(SCC(N)=O)nc3ccccc3c2=O)cc1 | . | . | . | 6% | . | .
CC(=O)Nc1ccc(S(=O)(=O)N2CCN(Cc3ccccc3[N+](=O)[O-])CC2)cc1 | -66% | -16% | 9.2µM* | 1% | -4% | -29%
C=CCSc1nc(N)c2c(C)c(C)sc2n1 | -5% | ? | ? | 12µM* | 18% | 24%
CN(C)CCCNc1ncnc2nc[nH]c12 | 1%[9.22 µM] | . | . | . | . | .
CCC(=O)Nc1ccc2c(c1)C(=O)c1ccccc1C2=O | 11µM* | ? | ? | 3.8µM* | 1.6µM* | 1.3µM*
Cc1cc(NC(=O)c2cc(-c3ccccn3)nc3ccc(Br)cc23)no1 | . | -2% | 2% | 2% | 2% | 2%
Cc1cc(C)nc(NC(=O)/C=C/c2cccs2)c1 | . | ? | ? | 13µM* | ? | 3.5µM*
CC1CCN(C(=S)Nc2ccc(SC(F)F)cc2)CC1 | 22µM* | 9% | ? | 1.1µM* | ? | 27%
c1ccc(Cn2c(-c3cccs3)nc3nc4ccccc4nc32)cc1 | -5% | 4% | 0% | 15µM* | 16% | 4%
CCC1CCCCN1C(=O)COc1ccc2c(c1)OCO2 (configuration not stated) | . | 8% | 8% | -1% | 1% | 4%
O=C1OC(c2ccc(F)cc2)=N/C1=C\c1ccc(Br)o1 | 8% | 0% | 6% | 6µM* | -11% | -1%
Cc1cc2ncc(-c3cccc(Cl)c3)cn2n1 | ? | 9% | ? | ? | ? | ?
COc1ccc(CNc2ccc(C)c(C)c2)cc1 | 25% | ? | ? | 15µM* | ? | ?
CNC(=O)/C=C/c1cccc(C(F)(F)F)c1 | -6% | 1% | 15% | 3% | -1% | 7%
O=C(c1ccc(F)cc1)c1ccc(N2CCCC2)cc1 | . | 14µM* | ? | 12µM* | ? | ?
Cc1c(C(=O)NCC(C)C)sc2nc(-c3ccc(F)cc3)cn12 | 18% | ? | ? | -12% | ? | 2µM*
